Most compounds without a hit are left out; they make up all but 4% or so of the library.
RAD52 inh – inhibitors of human RAD52 DNA annealing; inhibition, % at 18.7 µM; recombinant RAD52 DNA annealing, FRET fluorescence; actives 0.46% (n = 360,000);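 active = every replicate showing at least 50% inhibition; inconclusive = mean inhibition at least 50% but not in every replicate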
DENV2 CPE rescue – protects cells from dengue virus 2 cytopathic effect; DENV2-infected cells, cytopathic effect rescue, plate reader; CPE inhibition, % at 9.99 µM; actives 1.7% (n = 350,000); AID 651640; in the data active = CPE inhibition above about 20%, passing the limit was not always enough; inconclusive = no clear call, values can overlap the other calls; tested in BHK-21 cells;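 also: 0% = median of neutral control wells and 100% = median of positive control wells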
FGF22 binding – FGF22 (human) thermal shift binding; actives 1.5% (n = 340,000); activity (Tm shift, normalised), % at 9.99 µM; recombinant FGF22 thermal shift, SYPRO orange fluorescence; percent of sucrose octasulfate shift, DMSO zero; Q9HCT0;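 active = mean Tm shift, scaled 0 neutral to 100 positive control, at about 1.3% or above, every replicate too, limit read from the data; inconclusive = no clear call, values can overlap the other calls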
ERAP1 inh – blocks human ERAP1 aminopeptidase activity; inhibition, % at 10.7 µM; actives 0.15% (n = 340,000); Q9NZ08; AID 652197; recombinant ERAP1, Leu-AMC fluorescence, 60 min;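 active = mean replicate inhibition of at least 30%, or all replicates individually reaching that 30% level; inactive = mean below 30% and not every replicate reaching it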;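 also: 0% = neutral control wells and 100% = L-leucinethiol positive control wells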
MLL AF4-AF9 inh – MLL-AF4/AF9 protein interaction inhibition. P42568. AlphaScreen, biotin-AF4 peptide binding to FLAG-AF9. inhibition, % at 10 µM. actives 0.47% (n = 350,000). AID 651704;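 active = every replicate reaching a set inhibition limit, whatever the replicate mean, cut at about 25% in these data; inconclusive = mean inhibition reaches that limit but some replicates miss it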;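 also: 0% = plate neutral control median and 100% = total signal loss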
Target sequence (P42568 whole entry, looked up): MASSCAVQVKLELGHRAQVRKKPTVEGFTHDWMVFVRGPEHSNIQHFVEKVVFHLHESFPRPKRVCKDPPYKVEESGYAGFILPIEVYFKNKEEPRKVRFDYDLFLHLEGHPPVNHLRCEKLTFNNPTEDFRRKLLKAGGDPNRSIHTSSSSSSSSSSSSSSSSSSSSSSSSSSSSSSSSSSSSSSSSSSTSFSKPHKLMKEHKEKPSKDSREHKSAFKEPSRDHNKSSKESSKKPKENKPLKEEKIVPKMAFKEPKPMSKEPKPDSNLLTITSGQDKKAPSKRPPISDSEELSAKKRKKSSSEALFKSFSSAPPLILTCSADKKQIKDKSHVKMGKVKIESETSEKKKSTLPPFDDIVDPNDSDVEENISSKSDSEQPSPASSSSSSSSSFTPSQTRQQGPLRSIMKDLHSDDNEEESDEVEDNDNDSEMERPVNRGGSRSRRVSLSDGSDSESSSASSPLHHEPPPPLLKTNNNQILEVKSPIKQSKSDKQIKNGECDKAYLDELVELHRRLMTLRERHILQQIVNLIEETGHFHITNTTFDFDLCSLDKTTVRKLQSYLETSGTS
Active calls of the source: *; ? = inconclusive; . = not tested or not shown.

SMILES	RAD52 inh	DENV2 CPE rescue	FGF22 binding	ERAP1 inh	MLL AF4-AF9 inh
O=C(Nc1ccc(O)cc1)c1ccc2c(c1)C(=O)N(Cc1ccco1)C2=O	-4	-6	0	-2	5
C[C@@H]1CN([C@@H](C)CO)C(=O)c2cc(C3=CCCCC3)cnc2O[C@@H]1CN(C)Cc1cccnc1	0	20*	0	-1	-2
O=C(CCSc1ccccc1)N1CCCC1	2	4	44*	-3	1
CCN1CCN(c2cc(C)c3cc(NC(=O)c4ccncc4)ccc3n2)CC1	-35	-18	0	0	-3
CC(=O)N(C)C[C@H]1Oc2ncc(C#Cc3ccccc3)cc2C(=O)N([C@H](C)CO)C[C@H]1C	9	48*	0	2	-3
O=S(=O)(c1ccc(F)cc1)N1CCCNCC1	-1	-1	0	1	-3
C=CCOC(=O)C1=C(C)NC(=S)NC1c1cccs1 (centres undefined)	-13	2	0	1	-3
CC1C2CCC(C2)C1OC(=O)c1ccccc1C(=O)O (centres undefined)	-21	-8	44*	-2	-1
C=CCN1C(=O)C(CC(=O)Nc2ccccc2)N(Cc2ccccn2)C1=S (centres undefined)	-4	4	44*	-1	0
Cc1nc2ccn(Cc3ccccc3)c(=O)c2cc1C(=O)N1CCN(c2ccccc2)CC1	-10	26*	0	3	4
CN(C)CCCN(C(=O)c1ccc(C(=O)c2ccccc2)cc1)c1nc2ccc(F)cc2s1	49	-4	0	0	17
Cc1ccc(-c2ccccc2[C@@H]2[C@H](C#N)N(C(=O)Cc3cccnc3)[C@H]2CO)cc1	-10	26*	0	2	0
CCc1nnc(NC(=O)c2ccc(Br)c(S(=O)(=O)N3CCOCC3)c2)s1	3	-7	.	4	-1
COC(=O)C1=C(C)N(Cc2ccccc2C(F)(F)F)C(=NCc2ccccc2)NC1CCc1ccccc1 (centres undefined)	-8	91*	0	-7	.
C[C@H](CO)N1C[C@H](C)[C@@H](CN(C)C)Oc2ccc(NS(C)(=O)=O)cc2CC1=O	0	-7	0	0	-3
COc1ccc(NC(=O)CC2C(=O)NCCN2C(=O)c2ccc(Cl)cc2)cc1 (centres undefined)	-10	-9	0	-2	-4
O=C(NN1C(=O)NC2(CCCCC2)C1=O)c1cc(F)cc(F)c1	12	32*	0	-1	-2
COCC(=O)Nc1ccc2c(c1)OC[C@@H](C)N(Cc1cccc(F)c1)C[C@@H](C)[C@@H](OC)CN(C)C2=O	1	-2	0	2	4
C[C@@H]1CN([C@@H](C)CO)C(=O)c2cc(NC(=O)Cc3ccccc3)ccc2O[C@@H]1CN(C)C(=O)Nc1ccc2c(c1)OCO2	4	3	0	0	-1
CN1CCn2cnc(C(=O)N[C@@H](Cc3ccccc3)C(=O)OC(C)(C)C)c2C1=O	-2	2	44*	2	0
O=C(c1ccc(-n2nc(C(F)(F)F)c3c2CCCC3)cc1)N1CCOCC1	-4	-9	43*	-1	0
CCC(=O)Nc1ccc2c(c1)C(=O)N(C)C[C@@H](OC)[C@@H](C)CN(C(=O)COC)[C@H](C)CO2	-23	22*	0	0	-2
CCCC(=O)Nc1ccc2c(c1)C(=O)N(C)C[C@H](OC)[C@H](C)CN(Cc1ccccc1F)[C@H](C)CO2	-9	6	0	1	2
Cc1cc(C)n(-c2ccc(NC(=O)C3CCCCN3C(=O)c3occc3C)cc2)n1 (centres undefined)	-13	14	40	-3	-4
COc1ccc(C#Cc2ccc3c(c2)[C@@H]2[C@@H](CCN2S(=O)(=O)c2ccc(OC)cc2)[C@H](CO)N3C)cc1	-4	3	0	1	-9
SMILES	RAD52 inh	DENV2 CPE rescue	FGF22 binding	ERAP1 inh	MLL AF4-AF9 inh
COc1ccccc1CNC(=O)C(C)Oc1ccccc1 (centres undefined)	-3	0	0	.	1
COC(=O)CCCCCCC(=O)Nc1ccc(C2OC(CSc3nc4ccccc4s3)CC(c3ccccc3)O2)cc1 (centres undefined)	13	-1	0	-1	-4
C[C@H]1CN([C@@H](C)CO)C(=O)Cc2cc(NC(=O)CCC(F)(F)F)ccc2O[C@@H]1CN(C)Cc1ccc(C(=O)Nc2ccccc2N)cc1	18	7	0	0	-3
COc1cc(/C=C/C(=O)O)cc(S(=O)(=O)NCc2ccco2)c1OC	-8	1	0	9	-7
Cc1noc(C)c1NC(=O)N(C)C[C@@H]1Oc2ccc(NC(=O)C3CCCCC3)cc2CC(=O)N([C@@H](C)CO)C[C@H]1C	14	-14	0	2	0
COc1ccc(C=NNC(=S)Nc2ccc(F)cc2)cc1OC	-8	10	65*	0	0
CCc1nnc(NS(=O)(=O)c2ccc(NS(=O)(=O)c3ccccc3[N+](=O)[O-])cc2)s1	-17	-6	0	0	-1
CN(CC(=O)Nc1ccc(F)c(F)c1F)C(=O)CCCc1nc2ccccc2c(=O)[nH]1	-13	18	0	-2	1
COCCCNC(=O)CSc1nc2c(sc(=S)n2-c2cc(Cl)ccc2OC)c(=O)[nH]1	-17	-2	3.0*	0	-1
COc1ccc(CN(C)C[C@H]2OCCCC[C@@H](C)Oc3ccc(NC(=O)Nc4ccc5c(c4)OCO5)cc3C(=O)N([C@H](C)CO)C[C@H]2C)cc1	11	10	-1	-3	23
C[C@H](CO)N1C[C@H](C)[C@@H](CN(C)S(=O)(=O)c2cn(C)cn2)Oc2cc(C3=CCCCC3)ccc2S1(=O)=O	10	-1	0	-1	3
S=C(NCCc1ccccn1)Nc1ccc(Cl)cc1	-7	16	0	-1	-48
CCCCNC(=O)c1cc2c(-c3ccc(Cl)cc3)nn(C)c2s1	-3	-12	0	-1	-18
COc1ccc2[nH]c(=O)c(CN(CC3CCCO3)S(=O)(=O)c3ccccc3)cc2c1 (centres undefined)	-8	-9	44*	5	1
C[C@@H]1CN([C@H](C)CO)C(=O)c2cccc(NC(=O)Nc3ccc(C(F)(F)F)cc3)c2O[C@@H]1CN(C)CC1CCCCC1	57*	3	0	-3	7
Cc1cc(C(=O)Nc2cccc3c2O[C@@H](CN(C)S(=O)(=O)c2ccc(Cl)cc2)[C@H](C)CN([C@@H](C)CO)C3=O)n(C)n1	-11	11	0	0	0
C[C@H]1CN([C@@H](C)CO)C(=O)Cc2cc(NC(=O)c3ccncc3)ccc2O[C@@H]1CN(C)Cc1ccc(C(F)(F)F)cc1	-4	-3	-1	-1	0
O=Cc1cccc(OCc2cn(CC(=O)c3ccc(O)cc3)nn2)c1	-15	7	0	-4	-1
C[C@@H]1CN([C@H](C)CO)C(=O)c2cc(NC(=O)c3ccccc3)ccc2O[C@@H](C)CCCCO[C@@H]1CN(C)Cc1ccc(C(=O)O)cc1	3	115*	0	6	-4
